Source: PubChem (The Scripps Research Institute Molecular Screening Center)
FBW7 act = FBW7 E3 ligase activators, primary screen, biochemical, AlphaScreen, human; F-box/WD repeat-containing protein 7 (Homo sapiens), Q969H0; AlphaScreen FBW7–phospho-cyclin E peptide binding, activator screen; normalized activity (activation), % at 26.1 µM; hit rate 0.13% among 650,000; AID 1259310, 2017; in the data active = normalized activity above about 1.9%;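 note: purified mutant Fbw7 with reduced substrate affinity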
TEAD-YAP block = TEAD-YAP interaction inhibition, primary screen, TEAD-YAP interaction inhibitor project, luminescence, HEK-TIYL cells. inhibition, % at 9.12 µM. AID 1259422, 2018. hit rate 1.4% among 640,000. TEAD-Gal4/YAP UAS-luciferase luminescence; in the data active = inhibition above about 32%
MITF primary = MITF inhibitors, primary screen, biochemical, AlphaScreen, human; Microphthalmia-associated transcription factor (Homo sapiens), O75030; AlphaScreen MITF homodimerization, bead proximity signal; inhibition, % at 2.6 µM; hit rate 0.91% among 650,000; in the data active = inhibition above about 50%
Target sequence (O75030 whole entry, looked up): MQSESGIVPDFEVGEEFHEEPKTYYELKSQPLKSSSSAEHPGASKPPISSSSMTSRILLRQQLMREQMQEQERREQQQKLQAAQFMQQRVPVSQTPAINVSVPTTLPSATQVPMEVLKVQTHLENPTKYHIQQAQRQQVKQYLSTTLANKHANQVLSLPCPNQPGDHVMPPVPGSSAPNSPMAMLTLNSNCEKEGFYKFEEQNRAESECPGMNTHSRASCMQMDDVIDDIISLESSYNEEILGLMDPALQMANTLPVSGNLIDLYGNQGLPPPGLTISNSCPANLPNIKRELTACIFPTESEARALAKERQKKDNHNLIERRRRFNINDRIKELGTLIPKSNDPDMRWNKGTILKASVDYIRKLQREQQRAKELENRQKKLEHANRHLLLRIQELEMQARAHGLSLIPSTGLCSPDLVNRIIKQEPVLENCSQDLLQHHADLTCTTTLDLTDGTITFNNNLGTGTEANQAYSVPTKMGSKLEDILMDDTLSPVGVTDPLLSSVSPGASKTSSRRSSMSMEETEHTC
GPR151 ag = activators of human GPR151, primary screen, cell-based, PathHunter beta-arrestin, luminescence. PathHunter beta-arrestin GPR151 cells. hit rate 1% among 650,000. activation, % at 11.2 µM. AID 1508602, 2020; in the data active = activation above about 4.9%
Large screens that a line does not name were inactive. Most compounds without a hit are left out; they make up all but 3.4% or so of the library.

COc1ccc(N2C(=O)NC(=O)/C(=C/c3ccccc3O)C2=O)cc1	none
CC(C)(C)CC(C)(C)c1ccc(OCCOCC[N+](C)(C)Cc2ccccc2)cc1	TEAD-YAP block 54
Cc1ccc(NC(=O)c2sc3cc(C)ccc3c2Cl)cc1	none
O=C(NCc1cccnc1)c1ccnc(Nc2nccc3ccccc23)c1	none
CC(=O)c1sc(N/N=C\c2ccco2)nc1C	none
CCCN(CCC)C(=O)Cn1cnc2sc(C(=O)OCC)c(C)c2c1=O	none
Cc1ccc(-c2cccc3cnc(Nc4ccc5c(c4)OCO5)nc23)cn1	TEAD-YAP block 33
O=C(Nc1cccc(Cl)c1Cl)c1ccccc1[N+](=O)[O-]	none
O=C(c1ccc(OCc2ccccc2)cc1)N1CCCC1	TEAD-YAP block 84
CCOC(=O)C1CCN(c2c(N3CCN(c4cc(Cl)ccc4C)CC3)c(=O)c2=O)CC1	none
CS(=O)(=O)Nc1cccc(-c2ccnc(Nc3ccc(-c4ncn[nH]4)cc3)n2)c1	TEAD-YAP block 72
Cc1c(Cl)c([N+](=O)[O-])nn1CC(=O)Nc1cc(Cl)ccc1O	none
Nc1ccc2oc(-c3ccc4nc[nH]c4c3)nc2c1	TEAD-YAP block 61
NC(=O)c1ccc(-c2nc(Nc3ccc(Oc4ccccc4)cc3)c3ncn(-c4ccsc4)c3n2)cc1	none
CCOC(=O)C1=C(C)NC2=C(C(=O)c3ccccc32)C1c1cc(OC)c(OC)c(OC)c1 (stereo not given)	TEAD-YAP block 52.7
COCCN1C(=O)C(O)=C(C(C)=O)C1c1ccc(C(C)C)cc1 (stereo not given)	none
CC(C)NC(=O)CSc1nnc2c3ccccc3nc(C(C)(C)C)n12	none
Cn1c2ccncc2c2cc([N+](=O)[O-])ccc21	TEAD-YAP block 76
CC1(C)C2CCC1(C)C(NC(=O)c1ccc(F)cc1)C2 (stereo not given)	none
N#Cc1sc(NC(=O)c2cccc(Br)c2)nc1Cl	TEAD-YAP block 64.2
CCOC(=O)c1c(C)c(C(=O)Nc2ccc(OC)cc2OC)c(C)n1CC	TEAD-YAP block 46
CCC(C)NC(=O)CCCNC(=O)Cn1cnc2sc(C)c(C)c2c1=O (stereo not given)	none
Cc1cccc(N(C)c2ccnc3c(-c4ccc(CO)cc4)cnn23)c1	none
CCc1cc2c(=O)c(-c3ccc4c(c3)OCCO4)coc2cc1OCC(=O)O	TEAD-YAP block 87
O=C(NCCO)C(=O)NCC(c1ccco1)S(=O)(=O)c1ccc(Cl)cc1 (stereo not given)	none
COc1cc(OC)cc(C(=O)N/N=C\c2ccc(OCC(N)=O)cc2)c1	TEAD-YAP block 56
O=C(CSCc1ccc(Cc2ccc(CSCC(=O)Nc3ccccc3)cc2)cc1)Nc1ccccc1	TEAD-YAP block 35
COc1ccc(-c2nnc(SCC(=O)c3ccc[nH]3)o2)cc1	TEAD-YAP block 39
CCOc1ccc(NC(=O)c2ccc(F)c(S(=O)(=O)N(CC)Cc3ccccc3)c2)cc1	TEAD-YAP block 61.7
CN(C)c1ccc(C2N(O)C3CCCCC3N2O)cc1 (stereo not given)	TEAD-YAP block 34
CCCCCCc1cc2c(=O)c(-c3csc(-c4ccccc4)n3)coc2cc1O	none
CNC(=O)/C(C#N)=C/c1c(Oc2cc(C)ccc2C(C)C)nc2ccccn2c1=O	TEAD-YAP block 34.4
O=C(CSc1nc2ccccc2s1)Nc1ccc2[nH]c(=O)[nH]c2c1	none
Cc1ccnc(NC(=O)CCC(=O)N(CC(=O)NCCc2ccccc2)C2CCCC2)c1	none
COc1ccccc1-c1cc2ccccc2oc1=O	none
CC(C)(C)C(=O)/C=C(/N)c1ccccn1	none
CC(C)n1cnc2c(NC3CC3)nc(Nc3ccccn3)nc21	none
CCN1CCN(C(=O)c2cc(C(C)C)n(-c3nc4ccccc4s3)n2)CC1	TEAD-YAP block 81
CC(C)CSc1nc2ccccc2c2nc(-c3ccc([N+](=O)[O-])cc3)nn12	none
Fc1ccc(CN2CCN(C3CCN(Cc4ccccc4)CC3)CC2)cc1	none
CCOC(=O)COc1ccc(S(=O)(=O)Nc2ccc(C(C)C)cc2)cc1	none
COc1ccc2nc(NC(=O)c3ccoc3C)sc2c1	TEAD-YAP block 59
Cc1ccc(N(CC(=O)NCCC(C)C)C(=O)c2snc(C(N)=O)c2N)c(C)c1	none
CCNC(=S)Nc1ccc(C)c(NC(=S)NCC)c1	none
O=[N+]([O-])c1ccc(O)cc1CN1CCN(C/C=C/c2ccccc2)CC1	none
COc1ccc(C2CC(=O)c3c([nH]c(C(=O)OCCSC)c3C)C2)cc1 (stereo not given)	none
COc1cc(NC(=O)c2cccc(-c3cccc(C(C)=O)c3)n2)cc(OC)c1OC	TEAD-YAP block 36.2
Cc1ccc2ccc(C(Nc3ccccn3)c3cccc(O)c3)c(O)c2n1 (stereo not given)	none
CC(C)(C)C(=O)N1CCC(c2[nH]ncc2-c2ccncc2)CC1	none
CCc1ccccc1NC(=O)c1sc2nc3c(cc2c1N)C(=O)CCC3	TEAD-YAP block 54
CCOC(=O)c1c(/N=C/c2cccc(OC)c2O)sc2c1CCN(C)C2	FBW7 act 2.6
Cc1cc2nc(-c3cccc(N)c3C)oc2cc1C	TEAD-YAP block 89
Cn1ccc(CC(=O)N2CCc3ccc(NC(=O)c4ccccc4Cl)cc3C2)c1	TEAD-YAP block 42.7
CC(C)c1ccc(NC(=O)CSc2nc3[nH]ncc3c(=O)n2-c2ccccc2)cc1	TEAD-YAP block 39
CCc1ccc2nc(SCC(N)=O)c(C#N)cc2c1	TEAD-YAP block 50
Cc1cc(NC(=O)Cn2c3c(c4ccccc42)CCC3)no1	TEAD-YAP block 57
CCOC(=O)C1CCCN(Cc2ccc(NC(C)=O)cc2)C1 (stereo not given)	none
Cc1ccc(OCCOc2ccc([N+](=O)[O-])cc2/C=C2/C(=N)N3N=C(C(C)C)SC3=NC2=O)cc1	none
CC(=O)OC1c2cc(C)ccc2NC(c2ccccc2)C1(C)C (stereo not given)	TEAD-YAP block 63
CC(=O)c1ccc(N=Nc2ccc(O)c(C=O)c2)cc1	TEAD-YAP block 90
COc1ccc(-c2nc(N)c3cc(OC)c(OC)cc3n2)cc1	none
COC(=O)c1cnc(N2CCN(Cc3ccc4c(c3)OCO4)CC2)c2ccccc12	none
O=C(Nc1ccc(O)cc1)c1ccccc1Cl	TEAD-YAP block 52
O=C(Nc1ccc(-c2nc3ccccc3o2)cc1)C1CCN(CCCn2cccn2)CC1	TEAD-YAP block 78
COC(=O)c1c(OCc2ccc(F)cc2)cc(=O)n2c1CCN(CC(C)C)CC2	none
N=C1C(c2nc3ccccc3c(=O)[nH]2)=C(O)CN1C1CCCCC1	none
